Starred links: 1 amine or outer side, 2 acyl side, 3 side chain; linkers in the order of their positions; H or OH if unused. Positions of bridges follow the written chain, without caps; N, C: chain ends. Non-standard residues stand in square brackets, D forms with d. Residues, ends and D or L forms follow the SMILES beside them. *: point of attachment. X2 = NC1=C[C@@H](O)C[C@H]([C@H](N[*:1])C(=O)[*:2])N1; ΔAla(3-NHCONH2) = NC(=O)NC=C(N)C(=O)O; β3hOrn = NCCC[C@H](N)CC(=O)*; Dap = NC[C@H](N)C(=O)O

The nature of assay [1]: qHTS profiling for inhibitors of Plasmodium falciparum (3D7) proliferation (AID 743322).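 Note: infected erythrocytes exposed to compound for 72 h before lysis; 100% = DMSO vehicle wells and 0% = 0.29 µM artemisinin.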 The note with it: P. falciparum 3D7 proliferation; at 28.7 µM (top of the series). Summed up: (§1)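 Erythrocytes infected with P. falciparum (0.3% parasitemia, 2.5% hematocrit) incubated with compounds 72 h at 37 C, 5% CO2. Lysis with saponin/Triton buffer containing SYBR Green I, overnight at room temperature in the dark; DNA fluorescence (485/535 nm) normalised to 0.29 uM artemisinin and DMSO.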
(In general: Quantitative high-throughput screening tests each substance at several concentrations.)

Assay [2] in a line: qHTS profiling for inhibitors of Plasmodium falciparum (DD2) proliferation (AID 743323). The conditions noted are these: lower = more inhibition; at 28.7 µM (top of the series). In a few lines:
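Parasite DNA quantified by SYBR Green fluorescence (ex 485, em 535 nm) after saponin/Triton lysis and overnight dark incubation. Cultures: 0.3% parasitemia, 2.5% hematocrit, 72 h, 37 C; data scaled between DMSO and 0.29 uM artemisinin.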

A short description of assay [3]: qHTS profiling for inhibitors of Plasmodium falciparum (HB3) proliferation (AID 743324).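 Note: 100% = DMSO vehicle wells and 0% = artemisinin-treated control wells.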 The conditions noted are these: Plasmodium falciparum HB3 blood-stage proliferation; at 28.7 µM (top of the series). Summed up: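 P. falciparum HB3 grown in erythrocytes (0.3% parasitemia, 2.5% hematocrit final) with compound for 72 h at 37 C, 5% CO2. Parasite DNA detected by SYBR Green after saponin/triton lysis overnight; normalized to 0.29 uM artemisinin and DMSO.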

The nature of assay [4]: qHTS profiling of the MIPE4 collection as inhibitors of Plasmodium falciparum (3D7) proliferation (AID 743344).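 Note: scaled between DMSO vehicle wells and 0.29 µM artemisinin as full inhibition.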 The conditions noted are these: P. falciparum 3D7 in erythrocytes, SYBR Green DNA fluorescence, 72 h; at 28.5 µM (top of the series). In a few lines: as §1
Assay [5] can be described thus: qHTS profiling of the MIPE4 collection as inhibitors of Plasmodium falciparum (DD2) proliferation (AID 743345). The conditions noted are these: P. falciparum Dd2 in erythrocytes, SYBR Green DNA, 72 h; at 28.5 µM (top of the series). In a few lines: as §1
Assay [6] can be described thus: qHTS profiling of the MIPE4 collection as inhibitors of Plasmodium falciparum (DD2) proliferation (Rep 2) (AID 743346). The conditions noted are these: P. falciparum Dd2 in erythrocytes, SYBR Green DNA, 72 h; at 28.5 µM (top of the series). Summed up: as §1
The nature of assay [7]: qHTS profiling of the MIPE4 collection as inhibitors of Plasmodium falciparum (HB3) proliferation (AID 743347).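 Note: plate controls were DMSO vehicle wells for no effect and artemisinin wells for full effect.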 The conditions noted are these: P. falciparum HB3 in erythrocytes, SYBR Green DNA, 72 h; at 28.5 µM (top of the series). In a few lines: as §1

In the case of `COC(=O)[C@H](Cc1ccc(O[S+](=O)([O-])c2cccc3cnccc23)cc1)N[S+](=O)([O-])c1ccc2cnccc2c1`, the remaining parasite growth % (stronger effect = lower value) in assay [1] is 13.9%. Also, the activity, percent of control in assay [2] is 29.2%. In addition, in assay [3], the remaining proliferation (% of control), lower = more inhibition turned out to be 6.01%.

In the case of `O=C([C@@H](Cc1ccc(O[S+](=O)([O-])c2ccccn2)cc1)N[S+](=O)([O-])c1cccc2cccnc12)N1CCN(c2ccccc2)CC1`, the remaining parasite growth % (stronger effect = lower value) in assay [1] was -0.32%. The compound also came in with an activity, percent of control in assay [2] of 1.5%. Also, the remaining proliferation (% of control), lower = more inhibition in assay [3] came out at 0.71%.

`C[C@H]1CCN(C(=O)CC#N)C[C@H]1N(C)c1ncnc2[nH]ccc12`: in assay [4], the parasite growth, % of DMSO control came to 69.9%. This compound showed a parasite growth remaining, % of DMSO control (lower = more inhibition) in assay [5] of 98.8%. Also, the parasite growth, % of control (lower = inhibition) in assay [6] is 51.2%. For the same compound, in assay [7], the growth, % of control amounted to 114%.

As to `O=C([C@H](Cc1ccc(O[S+](=O)([O-])c2cccc3cnccc23)cc1)N[S+](=O)([O-])c1cccnc1)N1CCN(c2ccccc2)CC1`, the remaining parasite growth % (stronger effect = lower value) in assay [1] is -1.25%. For the same compound, the activity, percent of control in assay [2] amounted to 0.979%. Moreover, the remaining proliferation (% of control), lower = more inhibition in assay [3] is -0.812%.

Take `Cc1nc2c(C#N)cccc2n1-c1ccc(C(=O)NC2CC2)s1`: the remaining parasite growth % (stronger effect = lower value) in assay [1] is 0.492%. This compound also registered an activity, percent of control in assay [2] of 1.69%. The remaining proliferation (% of control), lower = more inhibition in assay [3] came out at 1.16%. The compound also displayed a parasite growth, % of DMSO control in assay [4] of 6.59%. This compound also gave a parasite growth remaining, % of DMSO control (lower = more inhibition) in assay [5] of 9.03%. In addition, the parasite growth, % of control (lower = inhibition) in assay [6] stood at 10.3%. This compound also showed a growth, % of control in assay [7] of 4.26%.

`O=C([C@H](Cc1ccc(O[S+](=O)([O-])c2ccccn2)cc1)N[S+](=O)([O-])c1cccc2cnccc12)N1CCN(c2ccccc2)CC1`: the remaining parasite growth % (stronger effect = lower value) in assay [1] is -0.962%. The activity, percent of control in assay [2] turned out to be 2.47%. In addition, the remaining proliferation (% of control), lower = more inhibition in assay [3] came to 0.0492%.

In the case of `N[C@@H](Cc1ccc(OS(=O)(=O)c2ccccn2)cc1)C(=O)N1CCN(c2ccccc2)CC1`, the remaining parasite growth % (stronger effect = lower value) in assay [1] amounted to 98.8%. In assay [2], this compound showed an activity, percent of control of 43.6%. The remaining proliferation (% of control), lower = more inhibition in assay [3] came out at 67%.

For the compound `NCCC[C@H](N)CC(=O)N[C@H]1CNC(=O)[C@H]([C@H]2C[C@H](O)C=C(N)N2)NC(=O)C(=CNC(N)=O)NC(=O)[C@H](CO)NC(=O)[C@H](CO)NC1=O` (β3hOrn-[Dap]SS[ΔAla(3-NHCONH2)][X2]; lactam 1-C), the parasite growth, % of DMSO control in assay [4] is 96%. This compound came in with a parasite growth remaining, % of DMSO control (lower = more inhibition) in assay [5] of 96%. Also, the parasite growth, % of control (lower = inhibition) in assay [6] came out at 133%. For the same compound, the growth, % of control in assay [7] worked out at 100%.

As for `O=C([C@H](Cc1ccc(O[S+](=O)([O-])c2ccccn2)cc1)N[S+](=O)([O-])c1cccnc1)N1CCN(c2ccccc2)CC1`, in assay [1], the remaining parasite growth % (stronger effect = lower value) was 17.8%. Moreover, the activity, percent of control in assay [2] came out at 17.9%. Further, in assay [3], the remaining proliferation (% of control), lower = more inhibition was 2.38%.

On to `C[C@]1(COc2ccc(N3CCC(Oc4ccc(OC(F)(F)F)cc4)CC3)cc2)Cn2cc([N+](=O)[O-])nc2O1`, for which the parasite growth, % of DMSO control in assay [4] came to 81.7%. The same compound returned a parasite growth remaining, % of DMSO control (lower = more inhibition) in assay [5] of 82%. In assay [6], the parasite growth, % of control (lower = inhibition) came out at 90.2%. In addition, the growth, % of control in assay [7] came to 88.7%.

On to `COC1=C2C[C@H](C)C[C@H](OC)[C@@H](O)[C@@H](C)C=C(C)[C@H](OC(N)=O)[C@@H](OC)C=CC=C(C)C(=O)NC(=CC1=O)C2=O`, for which the parasite growth, % of DMSO control in assay [4] was 5.44%. Further, the parasite growth remaining, % of DMSO control (lower = more inhibition) in assay [5] was found to be 7.35%. In addition, the parasite growth, % of control (lower = inhibition) in assay [6] turned out to be 6.42%. For the same compound, in assay [7], the growth, % of control stood at 2.93%.

On to `O=C([C@H](Cc1ccc(O[S+](=O)([O-])c2cccc3cccnc23)cc1)N[S+](=O)([O-])c1cccc2cnccc12)N1CCN(c2ccccc2)CC1`, for which, in assay [1], the remaining parasite growth % (stronger effect = lower value) was -0.402%. Besides, the activity, percent of control in assay [2] came to 1.4%. For the same compound, the remaining proliferation (% of control), lower = more inhibition in assay [3] worked out at 0.212%.

For the compound `O=C1C(=O)c2ccccc2C(O)=C1C1CCCCC1`, in assay [1], the remaining parasite growth % (stronger effect = lower value) came out at 3.7%. Further, the activity, percent of control in assay [2] was determined as 4.15%. Further, in assay [3], the remaining proliferation (% of control), lower = more inhibition was found to be 3.28%.

The values are drawn from PubChem BioAssay (NCATS).
